# Assay results published in PubChem BioAssay (EPA / NIEHS).
# Inconclusive results are not listed. Activity calls are given as the source filed them. How the source made its calls, unless noted: active means hit-call score of the fitted dose curve at least 0.9, where 1 is the maximum; inconclusive means response in the unintended direction; inactive means score below 0.9.
# Biological target: Nuclear receptor subfamily 1 group I member 3 (Homo sapiens) (UniProt Q14994)
# Assay: ATG_CAR_TRANS: Attagene TRANS-FACTORIAL HepG2 Assay for human Constitutive Androstane Receptor (CAR) (AID 2282969);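 further: activators raise reporter mRNA above DMSO so AC50 marks induction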
# Conditions: HepG2 Attagene TRANS-FACTORIAL CAR reporter
# In short: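 HepG2 cells transiently transfected with multiplexed GAL4-UAS reporter units expressing chimeric NR-Gal4 proteins; compound exposure 24 h. Reporter mRNA measured by RT-PCR, 6-FAM labelling, HpaI digestion and capillary electrophoresis; gain-of-signal fitted against DMSO baseline.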
# Sequence of Nuclear receptor subfamily 1 group I member 3 (Homo sapiens) (Q14994 whole entry, looked up): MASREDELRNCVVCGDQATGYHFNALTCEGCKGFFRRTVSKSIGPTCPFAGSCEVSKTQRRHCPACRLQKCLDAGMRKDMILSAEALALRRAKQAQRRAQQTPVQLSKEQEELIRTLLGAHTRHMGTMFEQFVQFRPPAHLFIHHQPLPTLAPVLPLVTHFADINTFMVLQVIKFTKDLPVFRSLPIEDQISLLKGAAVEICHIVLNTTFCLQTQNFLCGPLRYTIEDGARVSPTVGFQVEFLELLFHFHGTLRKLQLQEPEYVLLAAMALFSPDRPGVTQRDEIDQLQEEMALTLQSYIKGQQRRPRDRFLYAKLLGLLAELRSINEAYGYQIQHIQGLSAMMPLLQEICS
row,Structure (SMILES),outcome
1,CCCCCOC(C)=O,inactive
2,OCc1ccccc1,inactive
3,Cc1nc(-c2ccccn2)ncc1C(=O)Nn1cc(C)c2cc(F)ccc21,inactive
4,Cc1nccn1-c1ccc(Sc2cccc(C3(C(N)=O)CCOCC3)c2)cc1,inactive
5,CCOc1ccc2[nH]cc(C(=O)NCc3ccccc3)c(=O)c2n1,inactive
6,CC(C)CC(C)O (configuration not stated),inactive

# Biological target: Estrogen receptor (Homo sapiens) (UniProt P03372)
# Assay: ATG_ERa_TRANS: Attagene TRANS-FACTORIAL HepG2 Assay for human Estrogen Receptor alpha (ERa) (AID 2282970)
# Conditions: HepG2 Attagene TRANS ERa GAL4 reporter, mRNA
# In short: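 Cells: HepG2, transiently transfected. Construct: GAL4-UAS reporter units regulated by exogenous NR-Gal4 chimeras. Time: 24 h. Detection: reporter mRNA by RT-PCR, capillary electrophoresis, fluorescence. Baseline: DMSO, upward fitting.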
# Sequence of Estrogen receptor (Homo sapiens) (P03372 whole entry, looked up): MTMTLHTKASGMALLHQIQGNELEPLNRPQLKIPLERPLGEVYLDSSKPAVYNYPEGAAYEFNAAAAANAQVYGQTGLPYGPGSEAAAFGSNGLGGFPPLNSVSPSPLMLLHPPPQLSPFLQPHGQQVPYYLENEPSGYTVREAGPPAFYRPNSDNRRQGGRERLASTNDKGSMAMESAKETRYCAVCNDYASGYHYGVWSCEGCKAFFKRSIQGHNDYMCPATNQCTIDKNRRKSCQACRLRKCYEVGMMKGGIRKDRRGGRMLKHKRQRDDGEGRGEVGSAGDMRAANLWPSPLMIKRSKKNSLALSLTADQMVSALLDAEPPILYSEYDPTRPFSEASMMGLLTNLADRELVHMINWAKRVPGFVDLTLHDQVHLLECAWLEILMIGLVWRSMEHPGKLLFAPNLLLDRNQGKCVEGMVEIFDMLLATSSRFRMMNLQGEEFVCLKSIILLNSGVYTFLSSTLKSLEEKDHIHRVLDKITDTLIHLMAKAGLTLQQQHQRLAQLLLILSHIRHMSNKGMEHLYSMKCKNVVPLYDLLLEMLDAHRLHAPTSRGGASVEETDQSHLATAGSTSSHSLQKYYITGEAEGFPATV
Structure (SMILES),outcome,AC50
CCCC(CCC)C(=O)O,inactive,–
Cc1ccc(S(=O)(=O)NC(=O)NN2CCCCCC2)cc1,inactive,–
CCc1ccc(O)c(C(C)(C)C)c1,–,24.2 µM (active)
CCCCCCCCCCCCCCO,inactive,–
Nc1ccn([C@@H]2O[C@H](CO)[C@@H](O)[C@@H]2O)c(=O)n1,–,40 µM (active)
COCc1nnc(-c2ccc[n+]([O-])c2)n1-c1c(Cl)c(Cl)cc2[nH]c(=O)c(=O)[nH]c12,inactive,–
NNC(=O)c1ccncc1,inactive,–
CCCOc1ccc(S(=O)(=O)N2CCN(CC)CC2)cc1-c1nc2c(CC)n(Cc3ccccn3)nc2c(=O)[nH]1,inactive,–
OC(Cn1cncn1)(Cn1cncn1)c1ccc(F)cc1F,inactive,–
c1ccc2cc3ccccc3cc2c1,inactive,–
Cc1nccn1-c1ccc(Sc2cccc(C3(C(N)=O)CCOCC3)c2)cc1,inactive,–
COS(C)(=O)=O,inactive,–
O=C(NO)C1(NS(=O)(=O)c2ccc(Oc3ccc(F)cc3)cc2)CCOCC1,inactive,–
C[C@]12C=CC(=O)C=C1CC[C@H]1[C@@H]3C[C@@H](O)[C@](O)(C(=O)CO)[C@@]3(C)C[C@H](O)[C@@]12F,–,37.2 µM (active)
CCCCCCCC/C=C\CCCCCCCC(=O)OC[C@@H](O)[C@H]1OC[C@H](O)[C@H]1O,inactive,–
O=C1CN(N=Cc2ccc([N+](=O)[O-])o2)C(=O)N1,–,32.1 µM (active)
C=CCc1cc(S(=O)(=O)c2ccc(O)c(CC=C)c2)ccc1O,–,2.06 µM (active)
CCOc1ccc2[nH]cc(C(=O)NCc3ccccc3)c(=O)c2n1,inactive,–
CCCCCCCCN(C)C,inactive,–
CCCCCCCCCCCCCCCCOS(=O)(=O)O,inactive,–
CCCCCCCCCC,inactive,–

# Biological target: Steroid hormone receptor ERR1 (Homo sapiens) (UniProt P11474)
# Assay: ATG_ERRa_TRANS: Attagene TRANS-FACTORIAL HepG2 Assay for human Estrogen-Related Receptor alpha (ERRa) (AID 2282971)
# Conditions: HepG2 Attagene TRANS reporter, ERRa transactivation
# In short: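 Reporter transcripts from ERRa-Gal4 chimera activity measured in transiently transfected human HepG2 cells 24 hours after dosing, using RT-PCR with 6-FAM primer extension, HpaI digestion and capillary electrophoresis; DMSO is baseline.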
# Sequence of Steroid hormone receptor ERR1 (Homo sapiens) (P11474 whole entry, looked up): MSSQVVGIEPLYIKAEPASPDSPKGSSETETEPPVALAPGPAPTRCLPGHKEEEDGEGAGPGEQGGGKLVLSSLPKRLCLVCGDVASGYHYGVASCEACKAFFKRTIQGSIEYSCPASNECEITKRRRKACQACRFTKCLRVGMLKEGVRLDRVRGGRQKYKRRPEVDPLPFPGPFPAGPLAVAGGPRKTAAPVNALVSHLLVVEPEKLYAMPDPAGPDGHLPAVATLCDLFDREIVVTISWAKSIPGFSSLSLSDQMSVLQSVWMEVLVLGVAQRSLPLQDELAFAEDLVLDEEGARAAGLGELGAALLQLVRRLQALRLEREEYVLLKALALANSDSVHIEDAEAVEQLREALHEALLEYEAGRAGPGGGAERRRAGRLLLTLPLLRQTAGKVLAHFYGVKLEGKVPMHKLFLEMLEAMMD
row,Structure (SMILES),outcome
1,OCCNCCO,inactive
2,NNC(=O)c1ccncc1,inactive
3,c1ccc2cc3ccccc3cc2c1,inactive
4,CCCCCCOC(=O)CC(CC(=O)OCCCCCC)(OC(=O)CCC)C(=O)OCCCCCC,inactive
5,OCc1ccccc1,inactive
6,Cc1nc(-c2ccccn2)ncc1C(=O)Nn1cc(C)c2cc(F)ccc21,inactive
7,CCCCCCCCN(C)C,inactive
8,CCCCCCCCCCCCCCCCOS(=O)(=O)O,inactive

# Biological target: X-box-binding protein 1 (Homo sapiens) (UniProt P17861)
# Assay: ATG_Xbp1_CIS: Attagene CIS-FACTORIAL HepG2 Assay for human X-box Binding Protein 1 (XBP1) (AID 2282972; active means hit-call score of the fitted dose curve at least 0.9, where 1 is the maximum; inactive means score below 0.9)
# Conditions: HepG2 XBP1 cis-element reporter, Attagene multiplex; actives raise or lower the signal
# In short: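 Fluorescence-labelled cDNA fragments from reporter transcripts, separated by capillary electrophoresis, give the signal. Source: HepG2 cells transfected with promoter-driven reporter units, harvested 24 h post-dose. DMSO served as reference for bidirectional curve fitting.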
# Sequence of X-box-binding protein 1 (Homo sapiens) (P17861 whole entry, looked up): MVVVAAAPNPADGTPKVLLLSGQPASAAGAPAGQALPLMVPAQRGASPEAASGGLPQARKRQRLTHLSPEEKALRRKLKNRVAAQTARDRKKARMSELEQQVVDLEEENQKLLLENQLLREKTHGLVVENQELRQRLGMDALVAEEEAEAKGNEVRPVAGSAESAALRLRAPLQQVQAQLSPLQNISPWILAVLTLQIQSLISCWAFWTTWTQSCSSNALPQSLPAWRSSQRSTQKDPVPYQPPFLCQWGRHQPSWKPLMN
Structure (SMILES),outcome,AC50
NC(=O)NN=Cc1ccc([N+](=O)[O-])o1,inactive,–
CCCC(CCC)C(=O)O,inactive,–
Cc1ccc(S(=O)(=O)NC(=O)NN2CCCCCC2)cc1,inactive,–
CCc1ccc(O)c(C(C)(C)C)c1,inactive,–
CCCCCCCCCCCCCCO,inactive,–
OCCNCCO,inactive,–
Nc1ccn([C@@H]2O[C@H](CO)[C@@H](O)[C@@H]2O)c(=O)n1,inactive,–
COCc1nnc(-c2ccc[n+]([O-])c2)n1-c1c(Cl)c(Cl)cc2[nH]c(=O)c(=O)[nH]c12,inactive,–
CCCCCOC(C)=O,inactive,–
NNC(=O)c1ccncc1,inactive,–
CCCOc1ccc(S(=O)(=O)N2CCN(CC)CC2)cc1-c1nc2c(CC)n(Cc3ccccn3)nc2c(=O)[nH]1,inactive,–
OC(Cn1cncn1)(Cn1cncn1)c1ccc(F)cc1F,inactive,–
c1ccc2cc3ccccc3cc2c1,inactive,–
CCCCCCOC(=O)CC(CC(=O)OCCCCCC)(OC(=O)CCC)C(=O)OCCCCCC,inactive,–
OCc1ccccc1,inactive,–
Cc1nc(-c2ccccn2)ncc1C(=O)Nn1cc(C)c2cc(F)ccc21,inactive,–
Cc1nccn1-c1ccc(Sc2cccc(C3(C(N)=O)CCOCC3)c2)cc1,–,1.57 µM (active)
COS(C)(=O)=O,inactive,–
O=C(NO)C1(NS(=O)(=O)c2ccc(Oc3ccc(F)cc3)cc2)CCOCC1,inactive,–
C[C@]12C=CC(=O)C=C1CC[C@H]1[C@@H]3C[C@@H](O)[C@](O)(C(=O)CO)[C@@]3(C)C[C@H](O)[C@@]12F,inactive,–
CCCCCCCC/C=C\CCCCCCCC(=O)OC[C@@H](O)[C@H]1OC[C@H](O)[C@H]1O,inactive,–
O=C1CN(N=Cc2ccc([N+](=O)[O-])o2)C(=O)N1,inactive,–
C=CCc1cc(S(=O)(=O)c2ccc(O)c(CC=C)c2)ccc1O,inactive,–
CCOc1ccc2[nH]cc(C(=O)NCc3ccccc3)c(=O)c2n1,inactive,–
CCCCCCCCN(C)C,inactive,–
CC(C)CC(C)O (configuration not stated),inactive,–
CCCCCCCCCCCCCCCCOS(=O)(=O)O,inactive,–
CCCCCCCCCC,inactive,–

# System: not listed separately
# Assay: ATG_GAL4_TRANS: Attagene TRANS-FACTORIAL HepG2 Assay for GAL4 (Internal Marker) (AID 2282976)
# Conditions: HepG2 Attagene TRANS GAL4 internal marker reporter
# In short: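 In transfected human HepG2 liver cells dosed 24 h, GAL4 reporter mRNA serves as a baseline marker. Detection by RT-PCR with fluorescent capillary electrophoresis, activity fitted upward relative to DMSO.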
row,Structure (SMILES),outcome
1,CCCC(CCC)C(=O)O,inactive
2,Cc1ccc(S(=O)(=O)NC(=O)NN2CCCCCC2)cc1,inactive
3,OCCNCCO,inactive
4,Nc1ccn([C@@H]2O[C@H](CO)[C@@H](O)[C@@H]2O)c(=O)n1,inactive
5,COCc1nnc(-c2ccc[n+]([O-])c2)n1-c1c(Cl)c(Cl)cc2[nH]c(=O)c(=O)[nH]c12,inactive
6,NNC(=O)c1ccncc1,inactive
7,CCCCCCOC(=O)CC(CC(=O)OCCCCCC)(OC(=O)CCC)C(=O)OCCCCCC,inactive
8,OCc1ccccc1,inactive
9,Cc1nc(-c2ccccn2)ncc1C(=O)Nn1cc(C)c2cc(F)ccc21,inactive
10,COS(C)(=O)=O,inactive
11,CCCCCCCC/C=C\CCCCCCCC(=O)OC[C@@H](O)[C@H]1OC[C@H](O)[C@H]1O,inactive
12,C=CCc1cc(S(=O)(=O)c2ccc(O)c(CC=C)c2)ccc1O,inactive
13,CCOc1ccc2[nH]cc(C(=O)NCc3ccccc3)c(=O)c2n1,inactive
14,CC(C)CC(C)O (configuration not stated),inactive
